Test results taken from PubChem BioAssay (Tox21).
Where “and” joins values, the source holds several entries; their conditions need not be identical. Equal entries are not always repeated. Inconclusive results are not listed. A structure can be active in one record and inactive in another. Calls of active or inactive are those of the source. Unless noted, calls follow the shape of the dose curve; as a rule, active = well fitted curve in the direction sought with a large enough effect in the repeat runs; inconclusive = weak or mixed curves; inactive = no such curve, though single readings can be large; an effect the other way counts as inactive or inconclusive.

Legend:
[1] = qHTS assay to identify small molecule antagonists of the retinoic acid receptor (RAR) signaling pathway (AID 1159552; also: nearly all actives have a fitted effect of over 50% in size; also: potency is read from the fitted curve at half-maximal effect)
Summary of the method: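 Retinol at 1 uM final stimulated RARE-luciferase expression in C3RL4 cells exposed to test compounds for 6 hr at 37 C. Reduced luminescence, read 30 min after detection reagent, indicated pathway antagonism.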

[2] = qHTS assay to identify small molecule antagonists of the estrogen related receptor (ERR) signaling pathway (AID 1224819; also: potency is read from the fitted curve at half-maximal effect; nearly all actives have a fitted effect of over 50% in size)
Summary of the method: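 ERR reporter cells were plated at 2,000 cells/well and left 6 h at 37 C/5% CO2 before pin-tool transfer of compounds in DMSO. After 18 h at 37 C, One-Glo was added and luminescence was read 30 min later at room temperature.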

[3] = qHTS assay to identify small molecule agonists of the estrogen related receptor (ERR) signaling pathway (AID 1224820); also: % is scaled to controls: 0 for no effect and ±100 for the full control effect
Summary of the method: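 Cells: ERR line from NTP, 2,000/well. Pre-incubation 6 h, 37 C/5% CO2. Compound (DMSO) pin transfer, 18 h 37 C. One-Glo, 30 min RT, luminescence.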

[4] = test system: estrogen-related receptor alpha (ERRalpha) with PGC-1alpha coactivator, human; experiment: qHTS assay to identify small molecule antagonists of the estrogen related receptor signaling pathway with the pleiotropic PPARgamma coactivator (PGC) (AID 1224821; calls by dose curve;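 also: series mostly up to about 46 µM; % is scaled to controls: 0 for no effect and ±100 for the full control effect; lower luminescence signal means antagonism of PGC/ERR signalling; nearly all actives have a fitted effect of over 50% in size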)
Summary of the method: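 Luminescent read-out (One-Glo, 30 min at room temperature) following 18 h treatment of PGC/ERR cells at 37 C with compounds delivered in DMSO. Cells had settled 6 h at 37 C/5% CO2 before dosing.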

[5] = qHTS assay to identify small molecule antagonists of the estrogen related receptor signaling pathway with the pleiotropic PPARgamma coactivator (PGC) cell viability counter screen (AID 1224822; also: potency is read from the fitted curve at half-maximal effect)
Summary of the method: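 PGC/ERR cells were seeded at 2,000 cells/well, rested 6 h at 37 C/5% CO2, then given compounds in DMSO by pin tool and incubated 17.5 h at 37 C. Viability came from CellTiter-Fluor fluorescence after 30 min.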

[6] = qHTS assay to identify small molecule agonists of the estrogen related receptor signaling pathway with the pleiotropic PPARgamma coactivator (PGC) (AID 1224823); also: % is scaled to controls: 0 for no effect and ±100 for the full control effect
Summary of the method: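 Steps: plate PGC/ERR cells at 2,000 cells/well; incubate 6 h, 37 C/5% CO2; pin-transfer compounds (DMSO); incubate 18 h, 37 C; add One-Glo; 30 min RT; read luminescence.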

[7] = qHTS assay to identify small molecule antagonists of the estrogen related receptor (ERR) signaling pathway from Tox21 library - cell viability counter screen (AID 1224834); also: nearly all actives have a fitted effect of over 30% in size; also: potency is read from the fitted curve at half-maximal effect
Summary of the method: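 ERR reporter cells were plated 6 h before compound addition, then exposed to test compounds in DMSO for 17.5 h at 37 C. Viability was read as CellTiter-Fluor fluorescence after a 30-minute incubation at 37 C.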

[8] = target: Luciferin 4-monooxygenase (Photinus pyralis) (UniProt P08659); experiment: qHTS assay to identify small molecule inhibitors of firefly luciferase (AID 1224835); also: nearly all actives have a fitted effect of over 25% in size; also: potency is read from the fitted curve at half-maximal effect
Chain of Luciferin 4-monooxygenase (Photinus pyralis) (P08659 whole entry, looked up): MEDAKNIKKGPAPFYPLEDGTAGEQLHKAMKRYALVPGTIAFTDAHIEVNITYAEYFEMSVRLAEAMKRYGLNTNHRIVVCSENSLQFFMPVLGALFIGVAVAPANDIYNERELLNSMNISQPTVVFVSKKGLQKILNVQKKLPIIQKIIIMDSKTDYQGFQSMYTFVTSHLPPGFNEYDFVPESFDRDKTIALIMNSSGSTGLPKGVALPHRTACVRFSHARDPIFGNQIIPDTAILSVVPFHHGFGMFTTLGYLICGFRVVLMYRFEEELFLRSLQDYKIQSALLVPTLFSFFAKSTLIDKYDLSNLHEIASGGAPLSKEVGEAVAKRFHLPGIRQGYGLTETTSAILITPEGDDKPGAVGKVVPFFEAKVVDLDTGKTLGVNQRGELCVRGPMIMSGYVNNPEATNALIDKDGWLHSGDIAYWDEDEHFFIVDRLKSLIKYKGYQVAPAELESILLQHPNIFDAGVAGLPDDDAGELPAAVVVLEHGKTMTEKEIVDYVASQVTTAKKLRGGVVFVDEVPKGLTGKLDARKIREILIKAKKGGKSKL
Summary of the method: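 Inhibition of purified Photinus luciferase is measured by luminescence. Substrate levels (D-luciferin, ATP) sit at their KM values. Each compound is tested in a concentration series.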

[9] = qHTS assay to identify small molecule agonists of the constitutive androstane receptor (CAR) signaling pathway - cell viability counter screen (AID 1224836); also: nearly all actives have a fitted effect of over 45% in size; also: potency is read from the fitted curve at half-maximal effect
Summary of the method: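 Cells were seeded and incubated 4 hrs. Compounds were added across 15 concentrations together with PK11195 at 0.75 uM final. Plates were incubated 23 hrs at 37 C. CellTiter-Fluor was added and fluorescence measured.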

[10] = qHTS assay to identify small molecule antagonists of the constitutive androstane receptor (CAR) signaling pathway - cell viability counter screen (AID 1224837); also: nearly all actives have a fitted effect of over 45% in size; also: potency is read from the fitted curve at half-maximal effect
Summary of the method: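 HepG2 cells stably expressing hCAR and a CYP2B6-2.2kb reporter were plated and pre-incubated 4 hr at 37 C/5% CO2, then given compounds at 15 concentrations plus 50 nM CITCO (final). After 23 hr, viability was read by CellTiter-Fluor fluorescence.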

[11] = target: Nuclear receptor subfamily 1 group I member 3 (Homo sapiens) (UniProt Q14994); experiment: qHTS assay to identify small molecule antagonists of the constitutive androstane receptor (CAR) signaling pathway (AID 1224838); also: nearly all actives have a fitted effect of over 40% in size; also: potency is read from the fitted curve at half-maximal effect; as to activity, negative = inhibition: % is scaled to controls: 0 for no effect and ±100 for the full control effect
Chain of Nuclear receptor subfamily 1 group I member 3 (Homo sapiens) (Q14994 whole entry, looked up): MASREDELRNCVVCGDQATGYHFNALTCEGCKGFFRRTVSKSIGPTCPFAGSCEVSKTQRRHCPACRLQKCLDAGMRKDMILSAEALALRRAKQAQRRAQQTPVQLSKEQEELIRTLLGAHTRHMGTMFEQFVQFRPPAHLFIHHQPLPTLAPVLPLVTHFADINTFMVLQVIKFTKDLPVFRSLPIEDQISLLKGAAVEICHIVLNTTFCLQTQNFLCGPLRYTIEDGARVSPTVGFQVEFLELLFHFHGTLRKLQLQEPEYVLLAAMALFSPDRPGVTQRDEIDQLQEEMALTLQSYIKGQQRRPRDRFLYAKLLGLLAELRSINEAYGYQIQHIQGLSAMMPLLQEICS
Summary of the method: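 HepG2 cells stably co-transfected with hCAR and a CYP2B6-2.2kb luciferase reporter were seeded 4 h before compound addition at 15 concentrations. Cells were stimulated with 50 nM CITCO (final) for 24 h at 37 C; luciferase luminescence was then read.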

[12] = target: Nuclear receptor subfamily 1 group I member 3 (Homo sapiens) (UniProt Q14994); experiment: qHTS assay to identify small molecule agonists of the constitutive androstane receptor (CAR) signaling pathway (AID 1224839); also: nearly all actives have a fitted effect of over 15% in size; also: potency is read from the fitted curve at half-maximal effect
Summary of the method: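 Cells were plated and incubated 4 hrs, then dosed with compounds at 15 concentrations. PK11195 was added to 0.75 uM final. After 24 hrs at 37 C, luciferase luminescence was measured.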

[13] = qHTS assay to identify small molecule agonists of the estrogen related receptor signaling pathway with the pleiotropic PPARgamma coactivator (PGC) from Tox21 10K library (AID 1224842); also: % is scaled to controls: 0 for no effect and ±100 for the full control effect; nearly all actives have a fitted effect of over 15% in size
Summary of the method: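 Luminescence from One-Glo (30 min, room temperature) measured after PGC/ERR cells had 18 h at 37 C with pinned compound (23 nL in DMSO). Cells had been seeded at 2,000 per well and pre-incubated 6 h.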

[14] = target: Thyrotropin receptor (Homo sapiens) (UniProt P16473); experiment: qHTS assay to identify small molecule agonists of the thyroid stimulating hormone receptor (TSHR) signaling pathway (AID 1224843; calls by dose curve; also: nearly all actives have a fitted effect of over 45% in size; also: potency is read from the fitted curve at half-maximal effect)
Chain of Thyrotropin receptor (Homo sapiens) (P16473 whole entry, looked up): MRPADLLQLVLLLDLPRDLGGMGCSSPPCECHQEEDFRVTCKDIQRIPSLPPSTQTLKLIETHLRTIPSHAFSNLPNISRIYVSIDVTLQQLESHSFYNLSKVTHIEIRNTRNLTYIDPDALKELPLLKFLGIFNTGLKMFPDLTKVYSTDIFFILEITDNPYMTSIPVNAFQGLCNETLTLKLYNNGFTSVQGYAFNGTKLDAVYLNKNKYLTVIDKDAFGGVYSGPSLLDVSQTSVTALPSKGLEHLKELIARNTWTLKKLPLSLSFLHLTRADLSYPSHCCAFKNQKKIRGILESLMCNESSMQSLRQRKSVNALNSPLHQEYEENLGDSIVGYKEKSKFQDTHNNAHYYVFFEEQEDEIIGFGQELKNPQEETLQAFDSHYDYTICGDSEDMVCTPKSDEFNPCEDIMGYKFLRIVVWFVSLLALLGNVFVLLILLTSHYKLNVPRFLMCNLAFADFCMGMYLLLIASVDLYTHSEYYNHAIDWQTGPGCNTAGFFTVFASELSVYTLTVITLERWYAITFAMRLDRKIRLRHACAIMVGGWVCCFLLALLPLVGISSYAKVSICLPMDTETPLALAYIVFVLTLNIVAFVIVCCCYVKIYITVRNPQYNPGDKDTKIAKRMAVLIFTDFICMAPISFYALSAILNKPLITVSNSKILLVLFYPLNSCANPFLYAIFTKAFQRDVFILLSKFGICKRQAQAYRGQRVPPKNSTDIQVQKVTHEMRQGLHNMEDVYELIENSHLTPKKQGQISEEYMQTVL
Summary of the method: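 Screening of the Tox21 10K collection used HEK293 cells engineered with TSHR at 800 cells per well. After a 30-min room-temperature compound exposure, HTRF cAMP reagents were added and fluorescence recorded 1 h later.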

[15] = qHTS assay to identify small molecule agonists of the hypoxia (HIF-1) signaling pathway - cell viability counter screen (AID 1224844; calls by dose curve; also: nearly all actives have a fitted effect of over 50% in size; also: potency is read from the fitted curve at half-maximal effect)
Summary of the method: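 HRE-bla ME-180 cells in medium with 0.5% dialyzed FBS were preincubated 5 hrs at 37C, exposed to compounds for 17 hrs, then viability was read as CellTiter-Glo luminescence after 30 min at room temperature, in the reporter wells.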

[16] = qHTS assay to identify small molecule antagonists of the estrogen related receptor signaling pathway with the pleiotropic PPARgamma coactivator (PGC) from Tox21 10K library (AID 1224841; call rule not given here; also: potency is read from the fitted curve at half-maximal effect; as to activity, negative = inhibition: series mostly up to about 92 µM; % is scaled to controls: 0 for no effect and ±100 for the full control effect)
Summary of the method: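 PGC/ERR reporter cells were seeded at 2,000 cells/well and held 6 hours at 37 C/5% CO2 before pin-tool addition of compounds in DMSO. After 18 hours at 37 C, One-Glo was added and luminescence read after 30 minutes at room temperature.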

[17] = qHTS assay to identify small molecule antagonists of the estrogen related receptor signaling pathway with the pleiotropic PPARgamma coactivator (PGC) from Tox21 10K library - cell viability counter screen (AID 1224840; active = well fitted cell-killing curve with a large enough effect in the repeat runs, not every such curve was filed as active; also: nearly all actives have a fitted effect of over 40% in size; also: potency is read from the fitted curve at half-maximal effect)
Summary of the method: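 PGC/ERR cells were seeded at 2,000 cells/well and left 6 hours at 37 C/5% CO2 before pin-tool addition of compounds in DMSO. After 17.5 hours at 37 C, CellTiter-Fluor was added and fluorescence read 30 minutes later.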

[18] = qHTS assay to identify small molecule agonists of the retinoic acid receptor (RAR) signaling pathway (AID 1159553); also: potency is read from the fitted curve at half-maximal effect
Summary of the method: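 C3RL4 cells carrying a RARE luciferase reporter were plated overnight at 37 C, then exposed to compounds in DMSO for 6 hr at 37 C and 5% CO2. Luminescence was read 30 min after luciferase reagent addition at room temperature.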

O=C1NCN(c2ccccc2)C12CCN(CCCC(c1ccc(F)cc1)c1ccc(F)cc1)CC2
inactive: outcome [3] | outcome [4] | outcome [6] | Potency [8] | Potency [12] | Potency [13] | Potency [14]
active: Potency [1] 29.8 µM | Potency [2] 23.7 µM | Potency [5] 22.8 µM | Potency [7] 26.6 µM | Potency [9] 16.8 µM | Potency [10] 13.3 µM | Potency [11] 13.3 µM | Potency [15] 10.7 µM

CCCCCCCC/C=C\CCCCCCCC(=O)N(C)CC(=O)O
active: Potency [15] 49 µM
inactive: Potency [9] | Potency [10] | Potency [11] | Potency [12] | Potency [16] | Potency [13]

CC(=O)OC(OC(C)=O)c1ccc([N+](=O)[O-])o1
active: Potency [1] 27.8 µM | Potency [7] 62.2 µM | Potency [10] 62.2 µM | Potency [11] 55.4 µM | Potency [14] 27.8 µM
inactive: Potency [8] | Potency [12] | Potency [13]

CCCCCCC(C)OC(=O)COc1nc(F)c(Cl)c(N)c1Cl (centres undefined)
inactive: Potency [8] | Potency [9] | Potency [10] | Potency [17] | Potency [16] | Potency [13] | Potency [15]

CCCCCCCCCCOCC(O)CN (centres undefined)
inactive: Potency [8] | Potency [15]
active: Potency [10] 29.8 µM | Potency [14] 21.1 µM

CC(O)C#CC(C)O (centres undefined)
active: Potency [1] 30.3 µM | Potency [10] 53.9 µM | Potency [11] 48.1 µM
inactive: Potency [8]

Clc1ccc(C(Cn2ccnc2)OCc2ccsc2Cl)c(Cl)c1 (centres undefined)
inactive: Potency [8] | Potency [13] | Potency [15]
active: Potency [7] 21.1 µM | Potency [12] 23.7 µM | Potency [16] 18.8 µM

C=CC(=O)OCC(O)COc1ccccc1 (centres undefined)
active: Potency [15] 38.9 µM
inactive: Potency [8]

CCCCCCOc1cc(C)c(O)c(C)c1C
active: Potency [7] 61.9 µM | Potency [12] 49.2 µM | Potency [17] 55.1 µM
inactive: Potency [8] | Potency [9] | Potency [10] | Potency [11] | Potency [16] | Potency [13]

Nc1ccc2cc3ccc(N)cc3nc2c1
24.5 µM (active) and inactive: Potency [15]
inactive: Potency [8]

S=C(SSSSSSC(=S)N1CCCCC1)N1CCCCC1
active: Potency [8] 6.22 µM | Potency [9] 8.48 µM | Potency [10] 7.56 µM | Potency [15] 3.41 µM
inactive: activity, negative = inhibition [1] -10.6% [at 19 µM]

O=Nc1ccc(NO)cc1
inactive: Potency [1] | Potency [7] | Potency [9] | Potency [10] | Potency [11] | Potency [12] | Potency [17] | Potency [16] | Potency [13] | Potency [15]

Oc1ccc(-c2ccc(O)cc2)cc1
inactive: Potency [1] | Potency [18] | Potency [9] | Potency [10] | Potency [11] | Potency [17] | Potency [16] | Potency [13] | Potency [14]
active: Potency [8] 40.2 µM | Potency [12] 17.3 µM | Potency [15] 49.3 µM

NC(=O)c1nc(-c2cccc(-c3cc(F)ccc3OCC(F)(F)C(F)(F)F)c2)n[nH]1
inactive: Potency [18] | Potency [8] | Potency [14]
active: Potency [9] 61.1 µM | Potency [16] 24.3 µM

CCCCCCCCCCCCOC(=O)c1cc(O)c(O)c(O)c1
active: Potency [18] 172 nM and 386 nM | Potency [7] 60.9 µM and 27.3 µM | Potency [10] 68.3 µM | Potency [11] 76.6 µM | Potency [17] 30.5 µM and 6.11 µM | Potency [15] 48.8 µM and 54.9 µM
inactive: Potency [8] | Potency [12] | Potency [14]

Cc1cccc(C)c1NC(=O)CN1CCN(CCCC(c2ccc(F)cc2)c2ccc(F)cc2)CC1
inactive: Potency [8] | Potency [11] | Potency [12] | Potency [17] | Potency [14]
active: Potency [1] 26.6 µM | Potency [7] 21.1 µM | Potency [10] 23.7 µM

CCCCC(CC)COC(=O)c1ccc(O)cc1 (centres undefined)
inactive: Potency [18] | Potency [8] | Potency [9] | Potency [10] | Potency [17] | Potency [14]
active: Potency [7] 43.1 µM | Potency [15] 49 µM

NC1(c2ccc(-c3nc4ccn5c(=O)[nH]nc5c4cc3-c3ccccc3)cc2)CCC1
inactive: Potency [8] | Potency [12] | Potency [13] | Potency [14]
active: Potency [1] 11.9 µM | Potency [7] 13.3 µM | Potency [11] 11.9 µM | Potency [17] 15 µM | Potency [16] 3.35 µM | Potency [15] 2.13 µM

O=C1NC2CCCCN2C12CCN(CCCN1c3ccccc3CCc3ccc(Cl)cc31)CC2 (centres undefined)
inactive: Potency [8] | Potency [12] | Potency [13] | Potency [15]
active: Potency [7] 29.8 µM | Potency [16] 10.6 µM

CCC(C)c1cc([N+](=O)[O-])cc([N+](=O)[O-])c1OC(=O)OC(C)C (centres undefined)
active: Potency [1] 34.4 µM | Potency [7] 24.3 µM | Potency [10] 61.1 µM | Potency [17] 43.3 µM | Potency [16] 21.7 µM
inactive: Potency [18] | Potency [8] | Potency [13] | Potency [14]

O[C@@H](c1cc(C(F)(F)F)nc2c(C(F)(F)F)cccc12)[C@H]1CCCCN1
active: Potency [7] 29.8 µM | Potency [9] 29.8 µM | Potency [10] 29.8 µM
inactive: Potency [8] | Potency [12] | Potency [16] | Potency [13] | Potency [14]

CC=O
active: Potency [7] 28.6 µM | Potency [11] 36 µM | Potency [17] 25.5 µM | Potency [15] 40.7 µM
inactive: Potency [8]

O=C1NCCN1CCN1CCC(c2cn(-c3ccc(F)cc3)c3ccc(Cl)cc23)CC1
inactive: Potency [8] | Potency [12] | Potency [16]
active: Potency [7] 26.6 µM | Potency [11] 11.9 µM
